Data taken from paper PMC12820563, “FoxP3 forms a head-to-head dimer in vivo and stabilizes its multimerization on adjacent microsatellites”.
In all, about 16,000 sequences were measured (“rpm ratio (pull-down/input)”: median about 0.94, highest 2% from about 1.7 on). Only a selection was taken, and the highest values are over-represented in it overall.

The sequences below were run against T1, MBP-FoxP1dN (Mus musculus, UniProt P58462 326-579) (assay: PD-seq (MBP pull-down with sequencing); 20 mM Tris-HCl pH 7.5, 100 mM NaCl, 1.5 mM MgCl2, 0.4 uM protein, 0.1 uM dsDNA library, 30 min, room temperature, amylose pull-down; high values mean tight binding). Conditions: protein: recombinant; tags: His6-MBP; chain copies: 2; dsDNA, one strand shown.
T1 sequence: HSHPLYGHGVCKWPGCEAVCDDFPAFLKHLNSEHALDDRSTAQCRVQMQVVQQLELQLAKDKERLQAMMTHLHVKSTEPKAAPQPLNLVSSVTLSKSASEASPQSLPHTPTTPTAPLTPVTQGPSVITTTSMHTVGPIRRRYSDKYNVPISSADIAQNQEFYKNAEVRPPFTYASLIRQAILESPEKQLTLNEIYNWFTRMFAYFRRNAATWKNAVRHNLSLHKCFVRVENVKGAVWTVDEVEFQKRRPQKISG
Method in brief: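 A degenerate double-stranded DNA library, filled in with Klenow, was added at 0.1 µM to 0.4 µM His6-MBP-tagged mouse FoxP3 or FoxP1 fragment lacking the N-terminus, expressed in E. coli. Incubation lasted 30 min at room temperature in Tris pH 7.5 buffer with NaCl and MgCl2, after which complexes were collected on amylose resin, washed three times, digested with proteinase K to free the DNA, barcoded by PCR and sequenced by Illumina. Binding is the pooled-replicate reads-per-million enrichment of pull-down over input.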

Sequence | binding signal
GATGATTGTTCTCCCAGCTGATGAATTATTTCTGTCGAGTAAACAAATTTTCCTAATCTTTCTGTTCAAGCGCCATCTAC | 1.11 RPM ratio (pull-down/input)
GATGATTGTTCTCCCAGCTGATGAATTGTACCACTCGAGTAAACAAATTTTCCTAATCTTTCTGTTCAAGCGCCATCTAC | 0.996 RPM ratio (pull-down/input)
GATGATTGTTCTCCCAGCTGATGAATTGTTTCCTTCGAGTAAACAAATTTTCCTAATCTTTCTGTTCAAGCGCCATCTAC | 1.44 RPM ratio (pull-down/input)
GATGATTGTTCTCCCAGCTGATGAATTGCCTAGTTCGAGTAAACAAATTTTCCTAATCTTTCTGTTCAAGCGCCATCTAC | 0.959 RPM ratio (pull-down/input)
GATGATTGTTCTCCCAGCTGATGAATTGTATGACTCGAGTAAACAAATTTTCCTAATCTTTCTGTTCAAGCGCCATCTAC | 0.974 RPM ratio (pull-down/input)
GATGATTGTTCTCCCAGCTGATGAATTGTTTTGCTCGAGTAAACAAATTTTCCTAATCTTTCTGTTCAAGCGCCATCTAC | 1.95 RPM ratio (pull-down/input)
GATGATTGTTCTCCCAGCTGATGAATTTTTCGCGTCGAGTAAACAAATTTTCCTAATCTTTCTGTTCAAGCGCCATCTAC | 1.01 RPM ratio (pull-down/input)
GATGATTGTTCTCCCAGCTGATGAATTTCTTCTTTCGAGTAAACAAATTTTCCTAATCTTTCTGTTCAAGCGCCATCTAC | 1.01 RPM ratio (pull-down/input)
GATGATTGTTCTCCCAGCTGATGAATTATGCGATTCGAGTAAACAAATTTTCCTAATCTTTCTGTTCAAGCGCCATCTAC | 1.06 RPM ratio (pull-down/input)
GATGATTGTTCTCCCAGCTGATGAATTACTCGTCTCGAGTAAACAAATTTTCCTAATCTTTCTGTTCAAGCGCCATCTAC | 0.904 RPM ratio (pull-down/input)
GATGATTGTTCTCCCAGCTGATGAATTTATGGGATCGAGTAAACAAATTTTCCTAATCTTTCTGTTCAAGCGCCATCTAC | 0.919 RPM ratio (pull-down/input)
GATGATTGTTCTCCCAGCTGATGAATTAAATGCGTCGAGTAAACAAATTTTCCTAATCTTTCTGTTCAAGCGCCATCTAC | 1.43 RPM ratio (pull-down/input)
GATGATTGTTCTCCCAGCTGATGAATTCCTGTATTCGAGTAAACAAATTTTCCTAATCTTTCTGTTCAAGCGCCATCTAC | 1.3 RPM ratio (pull-down/input)
GATGATTGTTCTCCCAGCTGATGAATTAAAGAGTTCGAGTAAACAAATTTTCCTAATCTTTCTGTTCAAGCGCCATCTAC | 0.941 RPM ratio (pull-down/input)
GATGATTGTTCTCCCAGCTGATGAATTGTTTTTGTCGAGTAAACAAATTTTCCTAATCTTTCTGTTCAAGCGCCATCTAC | 2.31 RPM ratio (pull-down/input)
GATGATTGTTCTCCCAGCTGATGAATTGAATATATCGAGTAAACAAATTTTCCTAATCTTTCTGTTCAAGCGCCATCTAC | 1.04 RPM ratio (pull-down/input)

Sequence | binding signal
GATGATTGTTCTCCCAGCTGATGAATTTACGATCTCGAGTAAACAAATTTTCCTAATCTTTCTGTTCAAGCGCCATCTAC | 1.15 RPM ratio (pull-down/input)
GATGATTGTTCTCCCAGCTGATGAATTAGTAGTGTCGAGTAAACAAATTTTCCTAATCTTTCTGTTCAAGCGCCATCTAC | 1 RPM ratio (pull-down/input)
GATGATTGTTCTCCCAGCTGATGAATTGTATATATCGAGTAAACAAATTTTCCTAATCTTTCTGTTCAAGCGCCATCTAC | 1.6 RPM ratio (pull-down/input)
GATGATTGTTCTCCCAGCTGATGAATTTACCTCCTCGAGTAAACAAATTTTCCTAATCTTTCTGTTCAAGCGCCATCTAC | 1.07 RPM ratio (pull-down/input)
GATGATTGTTCTCCCAGCTGATGAATTCTTGCTGTCGAGTAAACAAATTTTCCTAATCTTTCTGTTCAAGCGCCATCTAC | 1.45 RPM ratio (pull-down/input)
GATGATTGTTCTCCCAGCTGATGAATTGATGCCATCGAGTAAACAAATTTTCCTAATCTTTCTGTTCAAGCGCCATCTAC | 1.39 RPM ratio (pull-down/input)
GATGATTGTTCTCCCAGCTGATGAATTGCCTATGTCGAGTAAACAAATTTTCCTAATCTTTCTGTTCAAGCGCCATCTAC | 0.918 RPM ratio (pull-down/input)
GATGATTGTTCTCCCAGCTGATGAATTAACGAGTTCGAGTAAACAAATTTTCCTAATCTTTCTGTTCAAGCGCCATCTAC | 0.92 RPM ratio (pull-down/input)
GATGATTGTTCTCCCAGCTGATGAATTCGAAGGATCGAGTAAACAAATTTTCCTAATCTTTCTGTTCAAGCGCCATCTAC | 0.845 RPM ratio (pull-down/input)
GATGATTGTTCTCCCAGCTGATGAATTGCAACATTCGAGTAAACAAATTTTCCTAATCTTTCTGTTCAAGCGCCATCTAC | 1.75 RPM ratio (pull-down/input)
GATGATTGTTCTCCCAGCTGATGAATTCATATTCTCGAGTAAACAAATTTTCCTAATCTTTCTGTTCAAGCGCCATCTAC | 0.83 RPM ratio (pull-down/input)
GATGATTGTTCTCCCAGCTGATGAATTTGTAAGATCGAGTAAACAAATTTTCCTAATCTTTCTGTTCAAGCGCCATCTAC | 1.09 RPM ratio (pull-down/input)
GATGATTGTTCTCCCAGCTGATGAATTCGCTTGCTCGAGTAAACAAATTTTCCTAATCTTTCTGTTCAAGCGCCATCTAC | 0.817 RPM ratio (pull-down/input)
GATGATTGTTCTCCCAGCTGATGAATTTTGTTTTTCGAGTAAACAAATTTTCCTAATCTTTCTGTTCAAGCGCCATCTAC | 2.75 RPM ratio (pull-down/input)
GATGATTGTTCTCCCAGCTGATGAATTAAATCAATCGAGTAAACAAATTTTCCTAATCTTTCTGTTCAAGCGCCATCTAC | 1.01 RPM ratio (pull-down/input)
GATGATTGTTCTCCCAGCTGATGAATTCTGTAAATCGAGTAAACAAATTTTCCTAATCTTTCTGTTCAAGCGCCATCTAC | 1.18 RPM ratio (pull-down/input)
